Assay results reported in the supplement of paper PMC11732987, “Enantioselective OTUD7B fragment discovery through chemoproteomics screening and high-throughput optimisation” (Communications Chemistry, 2025).

Columns and labels:
Test in all cases: log2 ratio of Biotin-Ahx-Ub-VS probe labelling (fragment/DMSO); higher = less target engagement (more negative = stronger competition), active = hit call of the paper (q ≤ 0.05, log2 ratio ≤ -1)
Settings in all cases: compound concentration: 200 uM; treatment time: 3 h
USP19 = molecular target: T1, USP19 (UniProt O94966)
T1 sequence (whole entry): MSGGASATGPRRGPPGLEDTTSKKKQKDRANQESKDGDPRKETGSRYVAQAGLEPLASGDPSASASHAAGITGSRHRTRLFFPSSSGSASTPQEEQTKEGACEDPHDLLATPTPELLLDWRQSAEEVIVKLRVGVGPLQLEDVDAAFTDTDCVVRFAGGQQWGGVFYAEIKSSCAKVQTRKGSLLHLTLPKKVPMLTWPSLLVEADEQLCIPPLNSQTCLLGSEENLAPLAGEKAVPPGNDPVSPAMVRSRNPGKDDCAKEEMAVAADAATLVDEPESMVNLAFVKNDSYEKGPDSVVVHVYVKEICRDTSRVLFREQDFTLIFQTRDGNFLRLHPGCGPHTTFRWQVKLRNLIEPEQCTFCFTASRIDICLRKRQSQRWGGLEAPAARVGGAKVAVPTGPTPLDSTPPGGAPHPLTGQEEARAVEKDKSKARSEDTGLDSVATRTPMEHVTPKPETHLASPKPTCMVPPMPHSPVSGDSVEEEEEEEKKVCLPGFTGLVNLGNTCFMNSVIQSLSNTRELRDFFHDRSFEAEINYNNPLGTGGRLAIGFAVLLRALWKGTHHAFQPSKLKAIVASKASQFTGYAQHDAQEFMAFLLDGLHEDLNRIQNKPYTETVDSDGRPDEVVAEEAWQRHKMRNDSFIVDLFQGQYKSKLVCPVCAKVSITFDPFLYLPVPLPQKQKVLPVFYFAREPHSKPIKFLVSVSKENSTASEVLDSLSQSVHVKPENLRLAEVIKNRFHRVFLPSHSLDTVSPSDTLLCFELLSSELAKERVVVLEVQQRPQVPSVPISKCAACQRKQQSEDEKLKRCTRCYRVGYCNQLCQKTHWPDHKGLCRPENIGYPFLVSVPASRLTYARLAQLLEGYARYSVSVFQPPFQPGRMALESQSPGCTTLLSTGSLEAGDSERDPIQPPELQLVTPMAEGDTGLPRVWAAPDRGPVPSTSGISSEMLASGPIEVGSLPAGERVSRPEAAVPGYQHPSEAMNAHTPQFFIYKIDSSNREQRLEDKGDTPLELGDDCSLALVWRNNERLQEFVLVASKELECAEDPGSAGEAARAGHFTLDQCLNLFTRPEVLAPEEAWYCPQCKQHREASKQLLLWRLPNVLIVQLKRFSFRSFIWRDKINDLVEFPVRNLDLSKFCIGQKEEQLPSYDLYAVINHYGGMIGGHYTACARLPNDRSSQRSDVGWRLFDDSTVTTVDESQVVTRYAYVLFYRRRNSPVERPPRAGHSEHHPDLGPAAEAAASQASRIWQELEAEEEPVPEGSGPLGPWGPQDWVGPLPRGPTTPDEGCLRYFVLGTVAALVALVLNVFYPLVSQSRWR
Summary of the method: (§1)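 Labelled DUBs from HEK293T lysate were NeutrAvidin-enriched, digested with LysC and trypsin, and run by diaPASEF LC-MS/MS. Before that, each 495 µg sample in Tris/CHAPS/IGEPAL buffer with protease inhibitors was treated in triplicate with fragment at 200 µM or vehicle for 3 h, then with Biotin-Ahx-Ub-VS at 0.5 µM final for 1 h. Values are average log2 ratios of fragment over vehicle by unpaired t-test, based on global-median-normalised Spectronaut label-free quantities from proteins with ≥2 unique peptides.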

USP24 = USP24 (UniProt Q9UPU5)
USP24, sequence (Q9UPU5 whole entry): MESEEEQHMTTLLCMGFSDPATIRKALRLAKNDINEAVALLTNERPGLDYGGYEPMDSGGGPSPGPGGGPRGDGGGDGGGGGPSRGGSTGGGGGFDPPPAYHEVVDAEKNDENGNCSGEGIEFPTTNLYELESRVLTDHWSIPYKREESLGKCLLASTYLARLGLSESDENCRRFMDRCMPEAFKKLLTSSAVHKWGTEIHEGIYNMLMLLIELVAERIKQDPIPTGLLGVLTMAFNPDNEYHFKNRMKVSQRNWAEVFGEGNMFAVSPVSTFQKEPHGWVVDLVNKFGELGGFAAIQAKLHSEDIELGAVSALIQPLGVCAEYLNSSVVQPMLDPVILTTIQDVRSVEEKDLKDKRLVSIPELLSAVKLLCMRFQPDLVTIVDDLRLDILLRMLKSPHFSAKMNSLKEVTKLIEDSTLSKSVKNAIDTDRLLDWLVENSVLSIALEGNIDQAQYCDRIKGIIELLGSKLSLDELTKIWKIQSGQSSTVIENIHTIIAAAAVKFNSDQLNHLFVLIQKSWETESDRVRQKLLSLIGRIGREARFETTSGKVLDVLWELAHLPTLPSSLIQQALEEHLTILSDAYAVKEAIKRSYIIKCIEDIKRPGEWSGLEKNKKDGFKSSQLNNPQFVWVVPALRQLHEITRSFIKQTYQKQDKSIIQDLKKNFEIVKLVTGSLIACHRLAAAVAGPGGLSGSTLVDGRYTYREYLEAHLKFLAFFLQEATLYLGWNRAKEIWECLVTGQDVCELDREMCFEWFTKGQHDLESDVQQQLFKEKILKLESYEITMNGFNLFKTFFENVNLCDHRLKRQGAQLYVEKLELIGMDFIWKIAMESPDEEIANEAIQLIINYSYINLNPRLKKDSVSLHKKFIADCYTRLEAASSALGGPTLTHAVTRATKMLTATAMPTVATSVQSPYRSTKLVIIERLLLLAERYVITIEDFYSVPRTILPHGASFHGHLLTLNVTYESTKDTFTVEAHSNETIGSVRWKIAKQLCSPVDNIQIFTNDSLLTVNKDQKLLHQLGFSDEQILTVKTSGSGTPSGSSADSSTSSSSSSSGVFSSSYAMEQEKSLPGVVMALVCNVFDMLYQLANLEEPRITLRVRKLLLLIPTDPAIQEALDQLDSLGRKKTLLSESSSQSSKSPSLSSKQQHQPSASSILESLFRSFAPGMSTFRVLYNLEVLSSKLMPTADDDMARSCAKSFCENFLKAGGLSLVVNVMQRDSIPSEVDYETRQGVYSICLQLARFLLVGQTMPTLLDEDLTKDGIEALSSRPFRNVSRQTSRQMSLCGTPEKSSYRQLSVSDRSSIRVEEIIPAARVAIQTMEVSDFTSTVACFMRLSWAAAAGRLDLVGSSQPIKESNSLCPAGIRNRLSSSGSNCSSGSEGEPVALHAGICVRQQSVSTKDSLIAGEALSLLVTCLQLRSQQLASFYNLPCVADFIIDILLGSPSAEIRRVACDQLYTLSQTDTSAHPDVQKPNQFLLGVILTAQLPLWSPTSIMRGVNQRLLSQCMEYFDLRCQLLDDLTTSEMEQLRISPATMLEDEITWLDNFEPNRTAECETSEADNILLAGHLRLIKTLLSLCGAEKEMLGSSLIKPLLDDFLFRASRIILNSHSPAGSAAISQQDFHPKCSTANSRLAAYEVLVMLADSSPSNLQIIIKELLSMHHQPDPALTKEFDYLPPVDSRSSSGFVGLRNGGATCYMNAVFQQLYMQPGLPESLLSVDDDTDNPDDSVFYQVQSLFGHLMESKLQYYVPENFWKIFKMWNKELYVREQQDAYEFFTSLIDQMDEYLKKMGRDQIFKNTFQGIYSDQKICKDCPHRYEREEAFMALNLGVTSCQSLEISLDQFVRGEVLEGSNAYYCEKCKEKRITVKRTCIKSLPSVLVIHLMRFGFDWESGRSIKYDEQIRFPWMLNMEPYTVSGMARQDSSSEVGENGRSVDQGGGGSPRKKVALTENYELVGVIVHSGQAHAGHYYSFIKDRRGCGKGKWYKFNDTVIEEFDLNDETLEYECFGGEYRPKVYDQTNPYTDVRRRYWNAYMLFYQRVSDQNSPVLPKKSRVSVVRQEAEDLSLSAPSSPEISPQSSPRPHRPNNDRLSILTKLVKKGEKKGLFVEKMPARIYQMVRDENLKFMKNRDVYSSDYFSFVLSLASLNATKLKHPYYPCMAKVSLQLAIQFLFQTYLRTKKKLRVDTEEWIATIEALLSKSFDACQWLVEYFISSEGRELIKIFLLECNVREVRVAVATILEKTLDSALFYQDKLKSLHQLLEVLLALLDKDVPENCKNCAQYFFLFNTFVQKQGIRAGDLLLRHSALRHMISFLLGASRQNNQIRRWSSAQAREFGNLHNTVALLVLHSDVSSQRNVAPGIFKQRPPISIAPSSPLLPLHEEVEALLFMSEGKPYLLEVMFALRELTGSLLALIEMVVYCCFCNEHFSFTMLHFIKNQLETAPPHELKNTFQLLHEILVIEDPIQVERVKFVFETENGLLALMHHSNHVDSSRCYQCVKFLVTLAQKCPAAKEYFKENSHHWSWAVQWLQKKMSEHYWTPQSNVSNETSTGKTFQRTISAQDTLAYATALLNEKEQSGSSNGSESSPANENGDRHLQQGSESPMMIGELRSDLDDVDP
Summary of the method: as §1

USP25 = molecular target: T2, USP25 (UniProt Q9UHP3)
T2 sequence (whole entry): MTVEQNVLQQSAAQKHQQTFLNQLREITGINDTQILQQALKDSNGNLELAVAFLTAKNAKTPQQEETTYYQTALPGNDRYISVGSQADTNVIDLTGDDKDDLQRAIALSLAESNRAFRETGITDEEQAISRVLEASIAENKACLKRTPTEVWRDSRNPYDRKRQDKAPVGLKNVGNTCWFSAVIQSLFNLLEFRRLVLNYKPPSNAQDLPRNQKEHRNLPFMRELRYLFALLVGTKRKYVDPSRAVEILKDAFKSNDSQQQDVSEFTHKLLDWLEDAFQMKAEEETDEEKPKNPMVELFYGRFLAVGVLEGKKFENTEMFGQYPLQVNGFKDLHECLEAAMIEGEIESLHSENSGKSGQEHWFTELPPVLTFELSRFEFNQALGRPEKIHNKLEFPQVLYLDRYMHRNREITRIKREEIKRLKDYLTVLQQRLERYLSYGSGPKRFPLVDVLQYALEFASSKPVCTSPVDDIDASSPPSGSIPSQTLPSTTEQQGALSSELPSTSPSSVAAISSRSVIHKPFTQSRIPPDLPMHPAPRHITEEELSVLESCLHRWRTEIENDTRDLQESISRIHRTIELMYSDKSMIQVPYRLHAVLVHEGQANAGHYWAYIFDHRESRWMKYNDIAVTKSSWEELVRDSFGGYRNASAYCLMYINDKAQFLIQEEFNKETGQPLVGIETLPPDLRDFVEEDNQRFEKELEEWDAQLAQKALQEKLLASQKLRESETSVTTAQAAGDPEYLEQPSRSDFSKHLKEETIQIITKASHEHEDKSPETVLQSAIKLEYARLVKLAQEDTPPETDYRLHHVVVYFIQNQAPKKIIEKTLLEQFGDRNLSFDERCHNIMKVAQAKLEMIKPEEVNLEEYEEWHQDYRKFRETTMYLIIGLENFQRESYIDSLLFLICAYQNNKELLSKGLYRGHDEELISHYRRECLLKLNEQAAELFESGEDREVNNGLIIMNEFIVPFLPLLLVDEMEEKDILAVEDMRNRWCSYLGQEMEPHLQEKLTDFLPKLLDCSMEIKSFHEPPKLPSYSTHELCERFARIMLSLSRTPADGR
Summary of the method: as §1

USP28 = molecular target: T3, USP28 (UniProt Q96RU2)
T3 sequence (whole entry): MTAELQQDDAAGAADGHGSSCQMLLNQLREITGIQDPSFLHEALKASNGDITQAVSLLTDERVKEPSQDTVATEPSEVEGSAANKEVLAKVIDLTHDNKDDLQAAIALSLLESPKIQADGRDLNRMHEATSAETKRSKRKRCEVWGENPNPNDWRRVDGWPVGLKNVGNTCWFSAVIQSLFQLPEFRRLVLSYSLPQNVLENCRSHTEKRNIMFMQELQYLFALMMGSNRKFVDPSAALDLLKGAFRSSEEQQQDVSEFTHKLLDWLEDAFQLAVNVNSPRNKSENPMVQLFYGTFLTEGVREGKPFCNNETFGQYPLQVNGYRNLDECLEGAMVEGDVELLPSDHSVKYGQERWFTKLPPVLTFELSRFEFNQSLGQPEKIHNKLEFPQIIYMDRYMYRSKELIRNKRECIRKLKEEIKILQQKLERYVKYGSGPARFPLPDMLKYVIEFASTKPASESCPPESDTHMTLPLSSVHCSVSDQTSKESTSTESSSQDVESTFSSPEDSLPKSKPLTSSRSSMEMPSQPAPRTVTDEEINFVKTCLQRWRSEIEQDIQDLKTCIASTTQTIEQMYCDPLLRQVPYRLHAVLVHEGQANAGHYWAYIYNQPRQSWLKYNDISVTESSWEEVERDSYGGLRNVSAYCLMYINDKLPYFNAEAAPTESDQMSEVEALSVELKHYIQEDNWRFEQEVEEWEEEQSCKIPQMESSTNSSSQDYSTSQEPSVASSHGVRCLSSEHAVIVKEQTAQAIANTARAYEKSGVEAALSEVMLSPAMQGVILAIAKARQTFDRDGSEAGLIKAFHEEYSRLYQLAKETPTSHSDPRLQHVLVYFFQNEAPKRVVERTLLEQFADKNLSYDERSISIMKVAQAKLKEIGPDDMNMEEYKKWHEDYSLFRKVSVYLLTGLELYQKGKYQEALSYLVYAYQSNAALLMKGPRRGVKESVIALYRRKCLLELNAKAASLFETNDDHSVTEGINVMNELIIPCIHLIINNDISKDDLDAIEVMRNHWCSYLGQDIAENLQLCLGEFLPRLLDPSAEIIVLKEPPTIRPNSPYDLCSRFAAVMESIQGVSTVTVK
Summary of the method: as §1

Measured: log2 ratio of Biotin-Ahx-Ub-VS probe labelling

O=C(CCl)NCc1ccc(N2CCOCC2)c(F)c1
inactive: USP19 0.108 | USP24 0.223 | USP25 -0.255 | USP28 -0.606
